Test results as given in PubChem BioAssay (NCI).
About 83,000 compounds went through this panel and 20% of them were active in at least one assay; those are over-represented in the sample as a whole.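 The endpoint reported here, percent growth, reads 100 for growth as untreated, 0 for no net growth and -100 for all cells dead.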 Values without a mark were called inactive. The source made the active and inactive calls. The calls were made as follows: active = growth percent below 10; inactive = the rest.

Each molecule was assayed on HL-60(TB) leukemia (assay: NCI-60 one-dose screen, 48 h (100 = growth as untreated, 0 = no growth, -100 = all killed)). Settings: 10 µM unless noted.

For FC(F)(F)c1ccc(-c2cnc(Br)nc2NC2CCCCCC2)cc1, the growth was 8.9% (active).
With Cc1c(CN2CCN(C(=O)[C@H](C)O)CC2)sc2c(N3CCOCC3)nc(-c3cnc(N)nc3)nc12 the growth was -7.28% (active).
CCC(c1ccc(OC)cc1)C(CC)c1ccc(OCC[N+](C)(C)C)cc1 (stereo not given) was tested, and the growth was -17.4% (active).
COc1ccc(NC(=O)c2ccc(C(F)(F)F)nc2Nc2ccc(Cl)cc2C)cc1Cl was tested, and the growth was 4.78% (active).

Compared with CCOC(=O)C1CSC(C)(C(=O)OCC)N1 (stereo not given), CCC(C)Oc1cc(/C=N/NC(=O)c2cnn3c2NC(c2ccccc2)C3)ccc1OC (stereo not given) is lower in growth: 83.8% for the first, 32.2% for the second.

First: C=C1C(=O)O[C@H]2[C@H](O)[C@@H](C)CCC/C(C)=C/CC[C@@]3(C)O[C@@H]3C[C@@H]12
Second: CN1CCN(c2ccc3cc(-c4nc5ccccc5[nH]4)c(=O)oc3c2)CC1
The growth of the first is higher: 92.5% for the first, 73% for the second.

Compared with S=C(Nc1ccccc1)N1CCCCC1, CCCCNC(=O)Oc1ccc(/C(=C(\C)c2ccc(Cl)cc2)c2ccc(OCCN3CCCCC3)cc2)cc1 is lower in growth: 93.5% for the first, 64.9% for the second.

Going from COc1cc2cc(NCc3ccc(F)cc3)nc(C)c2cc1OC to COc1ccc(Cn2nc3c(c2-c2cc(OC)c(OC)c(OC)c2)-c2oncc2CC3)cc1, the growth rises from 31.7% to 54.4%.

First: CC(=O)c1ccc(C)c(N)c1
Second: CS(=O)(=O)c1ccc(C(=O)Nc2ccc(Cl)c(-c3ccccn3)c2)c(Cl)c1
The growth of the first is higher: 94.8% for the first, 14.2% for the second.

For CCN(CC)CCSc1ncnc2c1cnn2-c1ccc(S(N)(=O)=O)cc1, the growth was 72.4%.
